We go through 39 compounds from PubChem BioAssay.

Values without a mark were called inactive. The rule behind the calls is not given here.

This test deals with Pantothenate synthetase (Mycobacterium tuberculosis (strain ATCC 25618 / H37Rv)) (UniProt P9WIL5). The test is described as follows: Recombinant Mtb pantothenate synthetase (PanC) inhibitors, coupled enzyme, confirmatory (AID 375).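 Note: 0% = full reaction with vehicle and 100% = no enzyme background.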 The note with it: coupled enzyme assay; at 10 µM, stronger effect = higher value.
Sequence of Pantothenate synthetase (Mycobacterium tuberculosis (strain ATCC 25618 / H37Rv)) (P9WIL5 whole entry, looked up): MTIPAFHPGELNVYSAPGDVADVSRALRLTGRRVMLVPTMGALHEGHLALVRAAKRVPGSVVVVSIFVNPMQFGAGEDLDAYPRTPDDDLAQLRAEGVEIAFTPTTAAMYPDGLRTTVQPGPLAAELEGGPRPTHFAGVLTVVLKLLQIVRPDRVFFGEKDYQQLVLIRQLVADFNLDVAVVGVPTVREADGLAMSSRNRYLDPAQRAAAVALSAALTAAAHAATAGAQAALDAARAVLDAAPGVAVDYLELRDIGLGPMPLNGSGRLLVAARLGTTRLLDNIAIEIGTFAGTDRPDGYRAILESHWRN
Turning to `N#Cc1c(N2CCOCC2)nc(N2CCCCC2)c2c1CCN(C1CCCCC1)C2`, the inhibition is 0%.

Regarding `Cc1cc(C(N)=O)c2cc(Br)ccc2n1`, the inhibition was 10%. Take `C=CCC(NCc1ccco1)c1ccc(OC)cc1OC` (centres undefined): the inhibition was 3%. To `Cc1nn(-c2nc3ccccc3s2)c(C)c1Oc1ccccc1O` belongs 2%; to `O=C(NCc1cccnc1)/C(=N\O)c1ccccc1`, 0%.

As to `CCOC(=O)c1cc2c(=O)n3ccccc3nc2n(CC2CCCO2)c1=NC(C)=O` (centres undefined), the inhibition is 4%. For `CCN1CCN(C(=O)c2cn(CC)c3ccc(S(=O)(=O)N(C)C)cc3c2=O)CC1`, the inhibition is 0%. The result for `Cn1c(COc2ccccc2)nnc1SCC(=O)Nc1ccc(N2CCOCC2)c(Cl)c1` reads 6%. On to `CON(C)c1nc(Oc2ccc(=O)[nH]n2)nc(N(C)C)n1`, for which the inhibition was 1%. The result for `O=C(O)CC(C(=O)Nc1cccc(C(F)(F)F)c1)C1CCCO1` (centres undefined) reads 1%; that for `COc1cccc(NC(=O)CSc2nnc(-c3cccs3)n2C)c1`, 0%; that for `CCOC(=O)c1c(N)sn(-c2ccccc2)c1=S`, 5%. On to `Cc1ccc(F)cc1NC(=O)Cc1nn(C)c(=O)c2ccccc12`, for which the inhibition is 1%. `O=C(Nc1ccc(F)cc1)N(Cc1ccco1)Cc1cc2cc3c(cc2[nH]c1=O)OCO3`: the inhibition is 0%. Consider `CCc1ccc(NS(=O)(=O)c2ccc3[nH]cc(C(=O)N4CCCCC4)c(=O)c3c2)cc1`, for which the inhibition is 0%. With `CC(C)Cc1n[nH]c(=O)[nH]1`, the inhibition is 2%. In the case of `O=C(NCCN1CCOCC1)c1csc2c1CCCC2`, the inhibition was 0%.

Regarding `CN(C(=O)c1ccco1)c1nnc(C23CC4CC(CC(C4)C2)C3)s1`, the inhibition was 0%.

With `Cn1cccc1Cc1nnc(SCC(N)=O)n1-c1ccc(F)cc1`, the inhibition is 0%. Turning to `COc1c2ccoc2nc2c(OC)c(OCC(O)C(C)(C)O)ccc12` (centres undefined), the inhibition was 0%. To `CCCCOC(=O)n1c(SCC(=O)N(CC)CC)nc2ccccc21` belongs 0%; to `CCNC(=O)c1ccc(NS(=O)(=O)c2ccccc2)cc1`, 6%. In the case of `CCCC(=O)O[C@]1(C(=O)CCl)[C@@H](C)C[C@H]2[C@@H]3CCC4=CC(=O)C=C[C@]4(C)[C@@]3(F)C(=O)C[C@@]21C`, the inhibition is 0%. In the case of `COc1cc(OC)cc(-c2nnc(Nc3nc4c(F)cccc4s3)o2)c1`, the inhibition was 12%. The result for `Cc1ccc(CNc2cc(-c3nn4c(C)nnc4s3)ccc2C)s1` reads 4%; that for `O=C1CCc2nc3sc4c(c3c(=O)n2N1)CCCC4`, 0%; that for `O=C(c1ccc2snnc2c1)N1CCOCC1`, 3%. To `CC1C(c2ccccc2)N(C)CCC12NC(=O)NC2=O` (centres undefined) belongs 1%; to `Cc1ccc(-n2nnnc2SCC(=O)c2cc(C)n(CC3CCCO3)c2C)cc1` (centres undefined), 0%; to `Cc1ccc2cccc(SCC(=O)N3CCOCC3)c2n1`, 5%. Take `N#CC(C(=O)NCCc1ccccc1)c1nc2ccccc2nc1N1CCOCC1` (centres undefined): the inhibition is 0%. To `CCOc1cc(NC(=O)c2ccco2)c(OCC)cc1NC(=O)Cc1cccc(OC)c1` belongs 8%. The result for `CCCSc1ccc2nc(NC(=O)OC)[nH]c2c1` reads 0%; that for `CC1(C)C(c2ccccc2)=NC(c2ccccc2)N1O` (centres undefined), 3%; that for `Cc1[nH]nc(-c2ccc(O)c(C)c2O)c1-c1cnn(-c2ccccc2)c1`, 0%. To `CCOc1ncccc1C(=O)OCC(=O)N1CC(=O)Nc2ccccc21` belongs 0%. Turning to `Cc1ccc(C)c(C(=O)CC2(O)C(=O)Nc3ccccc32)c1` (centres undefined), the inhibition was 5%. Turning to `O=C(Nc1c(C(=O)NCc2ccco2)cnn1-c1ccccc1)c1ccc(F)cc1`, the inhibition is 2%. The result for `O=C(COC(=O)C1CCN(S(=O)(=O)c2cccs2)CC1)c1cc2ccccc2o1` reads 0%.

In general, inhibition refers to the drop in the measured response relative to a control, in per cent.
